# Measured values taken from PubChem BioAssay AID1117279 (The Scripps Research Institute Molecular Screening Center, 2014).
# The campaign covered roughly 1,100 compounds. About 40 (4%) were called active. These entries were drawn from the full list. A number with no mark means an inactive call.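 How the source made its calls: active means average inhibition above the solvent-only control wells' mean plus 3 SD (cut at about 15% in these data); inactive means the rest.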
# Assay: TTR promoter reporter inhibitors in hepatoma cells, counter-screen for TTR transcription activator project, cell-based, luminescence, HuH7 hepatoma (AID 1117279);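 further: 0% = cells with DMSO only and 100% = cells with inhibitor control FD; inhibitors lower well luminescence so higher value means more inhibition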
# Settings: HuH7 TTR promoter-Gaussia luciferase reporter, at 16.7 µM, hits give high values
row,SMILES,inhibition
1,Cc1cccc(N2C(=O)CC(SC(N)=Nc3ccccc3)C2=O)c1 (stereo not given),-9.09%
2,CCOc1ccc(NC(=O)COc2ccc(S(=O)(=O)N3CCCC3)cc2)cc1,-11.3%
3,COc1ccc(C2c3ccc(O)cc3Oc3ncn(CCCO)c(=N)c32)cc1OC (stereo not given),-4.61%
4,COc1ccc(-c2oc3ncn(Cc4ccco4)c(=N)c3c2-c2ccc(OC)cc2)cc1,1.5%
5,Brc1ccc(/C=N/N2CCN(C3c4ccccc4-c4ccccc43)CC2)s1,-10.1%
6,Cc1c(NS(=O)(=O)c2ccc(NC3CCCC3)c([N+](=O)[O-])c2)c(=O)n(-c2ccccc2)n1C,17.4% (active)
7,Cc1c(C#N)c(NC(=O)c2ccccc2)n(Cc2ccccc2)c1C,-8.18%
8,O=C(NNC(=O)c1cc(S(=O)(=O)N2CCCCC2)ccc1Cl)c1ccccc1O,-22.3%
9,O=C(Nc1cccc(O)c1)c1ccc(C(=O)c2ccccc2)o1,-11.2%
10,O=S(=O)(NCc1ccccc1Br)c1ccccc1Br,6.86%
11,COc1cc(C(C)=O)ccc1OC(C)C(=O)Nc1ccc(S(=O)(=O)N2CCCC2)cc1 (stereo not given),-21.8%
12,CC(C)(C)C1CCC(OC(=O)CCC(=O)Nc2ccccc2)CC1 (stereo not given),-7.82%
13,C=C1C(C(C)C)N(C)C2=NC(c3ccccc3)CC(=O)N12 (stereo not given),-4.18%
14,Cc1nc(-c2ccc(Cl)cc2)sc1C(=O)NN,-6.37%
15,CCCCOCCCNC(=O)C[C@H]1C[C@@]2(C(=O)OC)C(=C[C@H](C(C)(C)C)O[C@@H]2C)N(CCc2ccc(OC)c(OC)c2)C1=O,-3.28%
16,O=C(CS(=O)(=O)c1ccccc1)Nc1ccc(S(=O)(=O)Nc2ccccn2)cc1,-15.3%
17,COc1ccccc1N1CCN(Cc2cc(OC)c3c(c2)OCO3)CC1,-8.45%
18,O=C(O)Cn1c(Cc2ccccc2)nc2ccccc21,-10%
19,Cc1cccc(C)c1NC(=O)CN1C(=O)C(C)Oc2ccccc21 (stereo not given),1.63%
20,O=C(O)C1OC(C(=O)O)C2C1C(F)(F)C2(F)F (stereo not given),-13.2%
21,CCOc1ccc(N=C2NC(=O)S/C2=C\c2ccc(O)cc2)cc1,24.4% (active)
22,C(=N\n1cnnc1)/c1cccnc1,-6.37%
23,Cc1cc(C)c2nc3nc(C)cc(C)c3c(N)c2c1,-40.1%
24,O=C(Nc1ccccc1C(=O)N1CCCCCC1)c1ccccc1Cl,-17.5%
25,CC(C)NC(=O)c1ccc(Sc2ccccc2)c([N+](=O)[O-])c1,-1.16%
